Measured values reported in the supplement of paper PMC6089552.
Out of some 3,200 compounds screened, about 300 (9.4%) showed activity. The entries come from a sample that favours actives as a whole.

Test system: A673/TR/shEF
Assay: cell viability (LOESS-normalised, relative to median of negative controls) (log2 ratio); higher = more viable cells (less compound effect), active = hit call of the paper (over 3 MAD below the median)
Settings: treatment time: 72 h
Method in brief: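 A673/TR/shEF Ewing sarcoma cells (1,500 per well, 384-well plates) were grown with or without doxycycline to induce EWS-FLI1 shRNA knockdown, starting 24 h before compounds. Library compounds at two or more concentrations, with DMSO controls, were added for three days. Cell viability was read by CellTiter-Glo luminescence on an Envision reader, then LOESS-corrected per plate, divided by the median of negative controls and log2-transformed. Hits were wells at least three median absolute deviations from the median of all screened wells.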

[1] = 0.25 µM, library screen: screen1, EWS-FLI1 expression: high (no doxycycline)
[2] = 0.25 µM, library screen: screen1, EWS-FLI1 expression: low (doxycycline-induced shRNA knockdown)
[3] = 2.5 µM, library screen: screen1, EWS-FLI1 expression: high (no doxycycline)
[4] = 2.5 µM, library screen: screen1, EWS-FLI1 expression: low (doxycycline-induced shRNA knockdown)
[5] = 0.25 µM, library screen: screen2, EWS-FLI1 expression: high (no doxycycline)
[6] = 0.25 µM, library screen: screen2, EWS-FLI1 expression: low (doxycycline-induced shRNA knockdown)
[7] = 2.5 µM, library screen: screen2, EWS-FLI1 expression: high (no doxycycline)
[8] = 2.5 µM, library screen: screen2, EWS-FLI1 expression: low (doxycycline-induced shRNA knockdown)
[9] = 0.103 µM, library screen: screen3, EWS-FLI1 expression: high (no doxycycline)
[10] = 0.103 µM, library screen: screen3, EWS-FLI1 expression: low (doxycycline-induced shRNA knockdown)
[11] = 0.308 µM, library screen: screen3, EWS-FLI1 expression: high (no doxycycline)
[12] = 0.308 µM, library screen: screen3, EWS-FLI1 expression: low (doxycycline-induced shRNA knockdown)
[13] = 0.926 µM, library screen: screen3, EWS-FLI1 expression: high (no doxycycline)
[14] = 0.926 µM, library screen: screen3, EWS-FLI1 expression: low (doxycycline-induced shRNA knockdown)
[15] = 2.8 µM, library screen: screen3, EWS-FLI1 expression: high (no doxycycline)
[16] = 2.8 µM, library screen: screen3, EWS-FLI1 expression: low (doxycycline-induced shRNA knockdown)
[17] = 8.3 µM, library screen: screen3, EWS-FLI1 expression: high (no doxycycline)
[18] = 8.3 µM, library screen: screen3, EWS-FLI1 expression: low (doxycycline-induced shRNA knockdown)
[19] = 25 µM, library screen: screen3, EWS-FLI1 expression: high (no doxycycline)
[20] = 25 µM, library screen: screen3, EWS-FLI1 expression: low (doxycycline-induced shRNA knockdown)

Measured: cell viability (log2)

CCOC(=O)c1c[nH]c2ccc(OC)cc2c1=O
inactive: [1] 0.15 | [2] 0.1 | [3] 0.112 | [4] 0.121

CC(C)[C@@H](C)/C=C/[C@@H](C)[C@H]1CC[C@H]2C3=CC=C4C[C@@H](O)CC[C@]4(C)[C@H]3CC[C@]12C
inactive: [1] 0.0837 | [2] 0.11 | [3] 0.0787 | [4] 0.0538

COc1cc(C(=O)OCCCN2CCCN(CCCOC(=O)c3cc(OC)c(OC)c(OC)c3)CC2)cc(OC)c1OC
inactive: [5] 0.105 | [6] 0.0948 | [7] 0.199 | [8] 0.123

COc1cc2c(Oc3ccc4[nH]c(C)cc4c3F)ncnc2cc1OCCCN1CCCC1
inactive: [9] 0.0825 | [10] 0.0561 | [11] 0.034 | [12] 0.013 | [13] 0.0586 | [14] 0.0142 | [15] 0.0459 | [16] 0.0297 | [17] -0.077 | [18] 0.092 | [19] 0.0238 | [20] 0.0041

COc1cc(Nc2c(C#N)cnc3cc(OCCCN4CCN(C)CC4)c(OC)cc23)c(Cl)cc1Cl
inactive: [9] 0.00802 | [10] 0.123 | [11] 0.0466 | [12] 0.063 | [13] 0.0151 | [14] 0.16 | [15] -0.0156 | [16] 0.139 | [17] -0.148 | [18] -0.136
active: [19] -1.59 | [20] -0.647

O=C(O)CSc1nnc(-c2ccc(Cl)cc2Cl)n1-c1ccccc1
inactive: [1] 0.109 | [2] 0.165 | [3] 0.15 | [4] 0.122

COc1c(C(=O)O)ccc2c1CCC(C)(C)O2
inactive: [1] 0.0873 | [2] 0.0519 | [3] 0.206 | [4] -0.0164

CCOc1cc2ncc(C#N)c(Nc3ccc(OCc4ccccn4)c(Cl)c3)c2cc1NC(=O)/C=C/CN(C)C
active: [17] -0.204 | [18] -0.529
inactive: [9] 0.0468 | [10] 0.0085 | [11] -0.038 | [12] -0.0155 | [13] -0.0139 | [14] -0.00326 | [15] -0.0436 | [16] -0.282 | [19] -0.035 | [20] -0.415

CCOc1cc2ncc(C#N)c(Nc3ccc(F)c(Cl)c3)c2cc1NC(=O)/C=C/CN(C)C
inactive: [9] 0.06 | [10] 0.0264 | [11] 0.0695 | [12] 0.0377 | [13] 0.0744 | [14] -0.098 | [17] -0.14 | [18] -0.477
active: [15] -0.201 | [16] -0.422 | [19] -1.43 | [20] -0.678

CCOc1ccc(C(=O)Nc2cccc(OC)c2)cc1Cl
inactive: [1] 0.0358 | [2] 0.0408 | [3] 0.151 | [4] 0.0428

CCOc1ccc(C(=O)Nc2ccc(NC(=O)CC)cc2)cc1Cl
inactive: [1] 0.102 | [2] 0.0179 | [3] 0.0812 | [4] -0.0835

COc1cccc(-n2c(C)c(C(C)=O)c(C(C)=O)c2C)c1
inactive: [1] -0.0313 | [2] 0.00668 | [3] 0.0772 | [4] -0.0891

COc1cc(C(=O)NC2CCCCC2)c([N+](=O)[O-])cc1OC
inactive: [1] 0.122 | [2] 0.0996 | [3] 0.157 | [4] 0.0416

CC(=O)O[C@]1(C(=O)CO)[C@H](C)C[C@H]2[C@@H]3CCC4=CC(=O)C=C[C@]4(C)[C@@]3(F)[C@@H](O)C[C@@]21C
inactive: [1] 0.0305 | [2] -0.118 | [3] 0.0736 | [4] -0.0945

COc1ccc(/C=C(/NC(=O)c2ccccc2)C(=O)N2CCCCCC2)cc1OC
inactive: [1] 0.12 | [2] 0.0586 | [3] 0.088 | [4] 0.085

CC(C(=O)O)[C@H]1CCC2C3CC=C4C[C@@H](O)CC[C@]4(C)C3CC[C@@]21C (some centres not stated)
inactive: [1] 0.0415 | [2] 0.0559 | [3] 0.0699 | [4] -0.0298

CC1(C)CC(=O)C2=C(C1)Nc1ccccc1N(C(=O)Cc1ccc(Cl)cc1)C2c1cccnc1 (configuration not stated)
inactive: [1] 0.0404 | [2] 0.0353 | [3] 0.127 | [4] 0.0963

CC1=C(C(=O)Nc2ccccc2Cl)C(c2ccc(F)cc2)NC(=O)N1 (configuration not stated)
inactive: [1] 0.153 | [2] 0.0871 | [3] 0.0947 | [4] -0.018

CC1(C)CC2C1CCC1(CBr)CCC3C(CC(=O)O)C(=O)OC32C1 (configuration not stated)
inactive: [1] 0.146 | [2] 0.038 | [3] 0.195 | [4] 0.152

CCN(CC)CCNC(=O)c1c(C)[nH]c(/C=C2\C(=O)Nc3ccc(F)cc32)c1C
inactive: [9] 0.0562 | [10] 0.0683 | [11] 0.0856 | [12] 0.0784 | [13] -0.0103 | [14] 0.0749 | [15] -0.00223 | [16] 0.0762 | [17] -0.0922 | [18] 0.071
active: [19] -0.697 | [20] -0.541

CCN(CC)CCNC(=O)c1cc(S(C)(=O)=O)ccc1OC
inactive: [1] 0.0293 | [2] 0.172 | [5] 0.198 | [6] 0.0568 | [3] 0.105 | [4] 0.182 | [7] 0.192 | [8] 0.0888

CCN(CC)CCNC(=O)c1ccc(N)cc1
inactive: [1] 0.0893 | [2] 0.128 | [5] 0.138 | [6] 0.0499 | [3] 0.121 | [4] 0.267 | [7] 0.308 | [8] 0.0657

C[N+]1(C)C2CC(OC(=O)C(O)(c3cccs3)c3cccs3)CC1C1OC12 (configuration not stated)
inactive: [9] 0.0262 | [10] 0.0758 | [11] 0.0294 | [12] 0.0213 | [13] -0.023 | [14] 0.0295 | [15] 0.0205 | [16] 0.0567 | [17] 0.0784 | [18] 0.0507 | [19] 0.1 | [20] 0.116

COC(=O)C(C(C)=O)C(C)=O
inactive: [1] 0.0323 | [2] 0.0334 | [3] 0.0258 | [4] 0.125

CC(/C=C/C=C(\C)c1cc(C(C)(C)C)cc(C(C)(C)C)c1)=C\C(=O)O
inactive: [5] 0.134 | [6] 0.0751 | [7] 0.0952 | [8] 0.134

C=CCNC(=O)c1ccc(CN(c2cccc(Cl)c2)S(C)(=O)=O)cc1
inactive: [1] 0.0663 | [2] 0.0926 | [3] 0.107 | [4] 0.133

O=C(O)c1c2ccccc2cc2ccccc12
inactive: [1] 0.0833 | [2] 0.174 | [3] 0.112 | [4] 0.125

NCCC(=O)c1ccccc1N
inactive: [1] 0.0986 | [2] 0.0335 | [3] 0.167 | [4] 0.184

C[N+](C)(C)CCC(=O)c1cccc2ccccc12
active: [5] -0.0772 | [7] -0.524
inactive: [6] 0.0591 | [8] -0.0126

COC(=O)C[C@H]1C(C)(C)C(OC(C)=O)[C@]2(O)C=C3C(CC[C@]4(C)C3CC(=O)O[C@H]4c3ccoc3)C1(C)C2=O (some centres not stated)
inactive: [1] 0.102 | [2] 0.114 | [3] 0.0649 | [4] 0.0874

COc1ccc(C[C@@H](N)C(=O)N[C@H]2[C@@H](O)[C@H](n3cnc4c(N(C)C)ncnc43)O[C@@H]2CO)cc1
inactive: [1] 0.0185 | [2] -0.00341
active: [3] -1.82 | [4] -2

C[C@H](Cc1ccccc1)Nc1ncnc2c1ncn2[C@@H]1O[C@H](CO)[C@H](O)C1O (some centres not stated)
inactive: [5] 0.0269 | [6] 0.14 | [7] 0.0399 | [8] 0.136

COc1nc(N)nc2c1ncn2[C@@H]1O[C@H](CO)[C@@H](O)[C@@H]1O
inactive: [9] -0.0331 | [10] 0.0967 | [11] 0.111 | [12] 0.1 | [13] 0.0614 | [14] 0.133 | [15] 0.0686 | [16] 0.0525 | [17] 0.0218 | [18] 0.0206 | [19] 0.0232 | [20] 0.121

CN1/C(=C(\O)Nc2ccccn2)C(=O)c2ccccc2S1(=O)=O
inactive: [9] 0.0972 | [10] 0.122 | [1] -0.035 | [2] 0.0628 | [5] 0.14 | [6] 0.0798 | [11] 0.121 | [12] 0.145 | [13] 0.194 | [14] 0.0843 | [3] 0.139 | [4] 0.148 | [7] 0.135 | [8] 0.0591 | [15] 0.173 | [16] 0.0997 | [17] 0.146 | [18] 0.0703 | [19] 0.152 | [20] 0.0778

Nc1nc(Nc2ccccc2)nc2c1ncn2C1O[C@H](CO)[C@@H](O)[C@H]1O (some centres not stated)
inactive: [5] 0.161 | [6] 0.05 | [7] 0.213 | [8] -0.0193

Nc1cccc(-c2cc3c(Oc4cccc(O)c4)ncnc3[nH]2)c1
inactive: [9] 0.136 | [10] 0.0102 | [11] 0.0422 | [12] 0.0346 | [13] 0.0247 | [14] 0.00411 | [15] -0.00369 | [16] 0.0285 | [17] -0.0241 | [18] 0.0796
active: [19] -0.494 | [20] -0.321
